Data: the antibiotic and cytotoxicity screens of Wong et al. (2023)
Screen size: about 39,000 compounds; about 3,300 (8.5%) were called active. For the sample, actives were picked, then their nearest neighbours and some compounds at random.

system: HepG2; assay: cytotoxicity call (relative viability < 0.9); settings: 10 µM

Row | SMILES | cytotoxicity call
1 | C[C@H]1CCCCO[C@H](CN(C)CC2CCCCC2)[C@@H](C)CN([C@@H](C)CO)C(=O)c2cc(NC(=O)NC3CCCCC3)ccc2O1 | active
2 | C[C@H](CO)N1C[C@H](C)[C@@H](CN(C)CC2CCCCC2)Oc2ccc(NC(=O)Nc3ccc(F)cc3)cc2CC1=O | inactive
3 | CC(C)(C)OC(=O)C[C@@H]1CC=CC[C@@H](CC(=O)N[C@H](CO)Cc2ccccc2)C(=O)N[C@@H](C(C)(C)C)COC1=O | inactive
4 | C[C@@H]1CN([C@@H](C)CO)C(=O)CCCn2cc(nn2)CO[C@@H]1CN(C)S(=O)(=O)c1cn(C)cn1 | inactive
5 | CS(=O)(=O)N1C[C@H]2CN(Cc3ccncc3)C(=O)[C@@H]2C1 | inactive
6 | OCc1ncc[nH]1 | inactive
7 | CC(C)NC(=O)Nc1cccc2c1O[C@@H](CN(C)Cc1ccc(-c3ccccc3)cc1)[C@@H](C)CN([C@@H](C)CO)C2=O | inactive
8 | CC(=O)OCC(=O)NCCCOc1cccc(CN2CCCCC2)c1.Cl | inactive
9 | COc1ccc(NC(=O)Nc2ccc3c(c2)C(=O)N([C@@H](C)CO)C[C@H](C)[C@H](CN(C)CC2CCCCC2)OCCCC[C@@H](C)O3)cc1 | inactive
10 | C[C@@H]1CN([C@@H](C)CO)C(=O)c2cc(NS(=O)(=O)c3ccc(Cl)cc3)ccc2O[C@@H]1CN(C)Cc1ccc(C(F)(F)F)cc1 | active
11 | COc1ccc(C=CC(=O)c2cc(O)ccc2O)cc1 | active
12 | C[C@H](CO)N1C[C@H](C)[C@@H](CN(C)Cc2ccc(C(=O)Nc3ccccc3N)cc2)Oc2c(NC(=O)c3nc4ccccc4s3)cccc2C1=O | active
13 | C[C@@H]1CN([C@H](C)CO)S(=O)(=O)c2ccc(Br)cc2O[C@@H]1CN(C)CC1CCOCC1 | inactive
14 | CC(=O)O[C@H]1[C@H](O)[C@H](O)[C@H](O[C@@H]2[C@@H](Oc3cc(O)c4c(=O)cc(-c5ccc(O)c(O)c5)oc4c3)O[C@@H](C(=O)O)[C@H](O)[C@@H]2O)O[C@@H]1C | inactive
15 | Cc1noc(C)c1S(=O)(=O)N(C)C[C@H]1Oc2ccc(NC(=O)Nc3ccccc3)cc2CC(=O)N([C@H](C)CO)C[C@@H]1C | inactive
16 | COc1cccc2c1C(=O)c1c(O)c3c(c(O)c1C2=O)C[C@](O)(C(C)=O)C[C@H]3O[C@H]1C[C@@H](N)[C@@H](O)[C@@H](C)O1 | active
17 | Cc1ccc(S(=O)(=O)N(C)C[C@@H]2Oc3ccc(NC(=O)Cn4cnnn4)cc3CC(=O)N([C@@H](C)CO)C[C@@H]2C)cc1 | inactive
18 | Cc1ccc(OC(=O)N(C)C[C@@H]2OCc3ccccc3-c3ccccc3C(=O)N([C@H](C)CO)C[C@H]2C)cc1 | inactive
19 | C[C@H]1CN([C@@H](C)CO)C(=O)c2cccc(NC(=O)c3ccc(-c4nccs4)cc3)c2O[C@@H]1CN(C)C(=O)Nc1ccc(F)cc1 | inactive

Row | SMILES | cytotoxicity call
20 | C[C@H]1CN([C@@H](C)CO)C(=O)Cc2cc(NC(=O)CCCCCC(=O)Nc3ccccc3N)ccc2O[C@H]1CN(C)Cc1ccc(-c2ccccc2)cc1 | active
21 | COc1ccc(cc1)CN1C[C@]2(CN(C2)C(=O)Cc2ccncc2)c2c([nH]c3cc(ccc23)OC)[C@H]1CO | inactive
22 | C[C@@H]1CN([C@@H](C)CO)C(=O)c2cc(NS(=O)(=O)c3ccc(Cl)cc3)ccc2O[C@@H](C)CCCCO[C@@H]1CN(C)C(=O)NC1CCCCC1 | inactive
23 | O=C(Cc1ccccn1)NCC[C@@H]1CC[C@@H](NC(=O)CN2CCOCC2)[C@@H](CO)O1 | inactive
24 | Cc1noc(C)c1NC(=O)Nc1cccc2c1O[C@@H](CN(C)Cc1ccc(Cl)c(Cl)c1)[C@@H](C)CN([C@@H](C)CO)C2=O | inactive
25 | C[C@H](CO)N1C[C@H](C)[C@@H](CN(C)Cc2ccc(C(F)(F)F)cc2)Oc2ccc(NC(=O)Cc3cn(C)c4ccccc34)cc2C1=O | inactive
26 | Cc1cc(C=Cc2ccc3cc(N(C)C)ccc3[n+]2C)c(C)n1-c1ccccc1.O=C([O-])c1cc2ccccc2c(Cc2c(O)c(C(=O)O)cc3ccccc23)c1O | active
27 | C[C@@H]1CN([C@@H](C)CO)C(=O)c2cc(NS(=O)(=O)c3cn(C)cn3)ccc2O[C@@H]1CN(C)C(=O)Nc1ccccc1 | inactive
28 | C[C@@H]1CN([C@H](C)CO)C(=O)c2cc(C#CCc3ccccc3)cnc2O[C@H]1CN(C)C(=O)C1CCOCC1 | inactive
29 | Cc1cc(Cl)cc2sc(N(Cc3ccccn3)C(=O)c3ccc(S(=O)(=O)N4CCCC4)cc3)nc12 | inactive
30 | COc1ccc(NC(=O)O[C@H]2[C@H](OC(=O)Nc3ccccc3-c3ccccc3)[C@H](OC(=O)Nc3ccccc3-c3ccccc3)[C@@H](OC)O[C@@H]2COC(=O)NCCCCCC(=O)NO)cc1 | inactive
31 | N#C[C@@H]1[C@@H](c2ccc(C#Cc3ccccn3)cc2)[C@H](CO)N1C(=O)CN1CCOCC1 | inactive
32 | C[C@@H]1CN([C@@H](C)CO)C(=O)c2cc(NC(=O)Nc3cccc4ccccc34)ccc2O[C@H]1CN(C)CC1CCCCC1 | inactive
33 | COC(=O)C[C@H]1CC[C@@H]2[C@H](COC[C@@H](O)CN2S(=O)(=O)c2cn(C)cn2)O1 | inactive
34 | Cc1ccc(S[C@]2(C(=O)NC(C)C)CC(=O)N(Cc3ccccc3C(F)(F)F)[C@@H]2c2ccc(CO)cc2I)cc1 | inactive
35 | C[C@@H]1CN([C@@H](C)CO)C(=O)c2cc(NC(=O)c3ccccc3)ccc2O[C@@H](C)CCCCO[C@@H]1CN(C)S(=O)(=O)c1cccs1 | inactive
36 | C[C@@H]1CCCCO[C@@H](CN(C)C(=O)C2CCCCC2)[C@H](C)CN([C@@H](C)CO)C(=O)c2cc(NC(=O)Nc3ccc(C(F)(F)F)cc3)ccc2O1 | active
37 | Cc1noc(C)c1S(=O)(=O)N(C)C[C@@H]1OCCCC[C@@H](C)Oc2ccc(NC(=O)Nc3cccc4ccccc34)cc2C(=O)N([C@H](C)CO)C[C@@H]1C | inactive
38 | COC(=O)[C@H]1CCCNC1=O | inactive

Row | SMILES | cytotoxicity call
39 | CCOC(=O)c1cccc([C@@H]2CC(=O)N(C(=O)OCc3ccccc3)[C@@H]2C(=O)Nc2cccc3cccnc23)c1 | inactive
40 | Cc1ccc2nc(/N=C/c3ccc(Cl)cc3Cl)sc2c1 | inactive
41 | C[C@@H]1CN([C@H](C)CO)C(=O)Cc2cc(NC(=O)Nc3ccc(C(F)(F)F)cc3)ccc2O[C@@H]1CN(C)Cc1ccc(C(=O)O)cc1 | inactive
42 | CCCOc1c(-c2ccc3ccccc3n2)cnc2ccccc12 | active
43 | COc1ccc(S(=O)(=O)Nc2cccc3c2O[C@@H](CN(C)S(=O)(=O)c2ccc(OC)cc2)[C@@H](C)CN([C@@H](C)CO)C3=O)cc1 | inactive
44 | C[C@@H]1CCCCO[C@@H](CN(C)Cc2ccc(C(F)(F)F)cc2)[C@H](C)CN([C@H](C)CO)C(=O)c2cc(NS(=O)(=O)c3cn(C)cn3)ccc2O1 | inactive
45 | CCOc1nc2cccc(C(=O)O[C@@H](C)OC(=O)OC3CCCCC3)c2n1Cc1ccc(-c2ccccc2-c2nn[nH]n2)cc1 | inactive
46 | C[C@@H]1CN([C@@H](C)CO)C(=O)Cc2cc(NS(C)(=O)=O)ccc2O[C@H]1CN(C)C(=O)NC1CCCCC1 | inactive
47 | C[C@@H]1CCCCO[C@@H](CN(C)C(=O)CCC(F)(F)F)[C@H](C)CN([C@@H](C)CO)C(=O)c2cc(NC(=O)Cc3ccccc3)ccc2O1 | inactive
48 | Cc1ccccc1S(=O)(=O)N1C[C@@H](O)COC[C@H]2O[C@@H](CC(=O)N3CCC(Cc4ccccc4)CC3)CC[C@@H]21 | inactive
49 | COc1ccc(NC(=O)Nc2ccc3c(c2)C(=O)N([C@H](C)CO)C[C@@H](C)[C@H](CN(C)S(C)(=O)=O)O3)cc1 | active
50 | COc1ccc(S(=O)(=O)N(C)C[C@@H]2OCCCC[C@@H](C)Oc3ccc(NS(=O)(=O)c4cn(C)cn4)cc3C(=O)N([C@H](C)CO)C[C@@H]2C)cc1 | inactive
51 | COc1ccc2c3c([nH]c2c1)[C@H](CO)N(C[C@]13CN(CCc2ccccc2)C1)C(=O)CN1CCOCC1 | inactive
52 | Cc1noc(C)c1NC(=O)N(C)C[C@@H]1OCCCC[C@H](C)Oc2ccc(NC(=O)c3ccccc3)cc2C(=O)N([C@@H](C)CO)C[C@@H]1C | inactive
53 | COc1ccc(CN(C)C[C@H]2OCCCC[C@@H](C)Oc3ccc(NC(=O)Nc4ccccc4)cc3C(=O)N([C@H](C)CO)C[C@H]2C)cc1 | active
54 | CO[C@@H]1CN(C)C(=O)c2cc(NC(C)=O)ccc2OC[C@@H](C)N(S(=O)(=O)c2cn(C)cn2)C[C@H]1C | inactive
55 | COc1ccc(S(=O)(=O)N[C@H]2CC[C@@H](CCNC(=O)CN3CCOCC3)O[C@H]2CO)cc1 | inactive
56 | C[C@@H]1CN([C@@H](C)CO)S(=O)(=O)c2ccc(C#CCC3CCCC3)cc2O[C@@H]1CN(C)C(=O)CN(C)C | active
57 | COc1ccc(S(=O)(=O)Nc2ccc3c(c2)C(=O)N([C@@H](C)CO)C[C@H](C)[C@@H](CN(C)S(=O)(=O)c2ccc(OC)cc2)O3)cc1 | inactive
